GIRK2 act: Activators of human GIRK2-containing channels. P48051. 34,000 tested, under 10 active. HEK293 GIRK2/NPY4 cells, thallium flux fluorescence. activation (% efficacy), % for hits at 37.5 µM;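 active means primary screen hit, no activity in plain HEK293 cells, and in GIRK2-only cells above 5% efficacy rising with concentration; inactive means the rest, including fluorescent compounds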;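 further: efficacy is normalized control-subtracted fluorescence 15 s after thallium addition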
Target sequence (P48051 whole entry, looked up): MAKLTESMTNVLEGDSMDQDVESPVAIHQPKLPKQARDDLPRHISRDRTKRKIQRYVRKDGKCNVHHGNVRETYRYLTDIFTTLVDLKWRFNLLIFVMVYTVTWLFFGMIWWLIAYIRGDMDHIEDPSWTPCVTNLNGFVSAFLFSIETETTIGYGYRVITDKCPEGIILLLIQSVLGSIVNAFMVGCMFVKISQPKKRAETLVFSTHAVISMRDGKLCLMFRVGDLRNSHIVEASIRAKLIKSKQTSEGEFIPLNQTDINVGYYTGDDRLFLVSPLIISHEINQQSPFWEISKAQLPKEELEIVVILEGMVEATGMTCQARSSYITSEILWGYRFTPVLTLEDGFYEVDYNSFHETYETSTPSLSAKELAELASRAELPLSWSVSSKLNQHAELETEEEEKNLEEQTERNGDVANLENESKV
GluA2 TARP mod: modulates AMPAR-stargazin complexes; actives 3.5% (n = 40,000); HEK293 GluA2+stargazin, membrane potential dye (FDSS), glutamate EC50; hits were called plate by plate, in both directions; O88602+P19491; calls only at 30 µM;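 active means any of four per-well response measures lying three or more SD from its plate-wide compound average, in either direction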
* = called active by the depositor; i = inactive; . = not tested or not shown; + = active, no number. This is one part of a sample in which hits are shown more often than they occur.

SMILES | GIRK2 act | GluA2 TARP mod
CCOC(=O)c1sc2cccc(F)c2c1S(=O)(=O)Nc1cc(OC)c(OC)c(OC)c1 | . | i
CN(C)C(CNC(=O)Cc1cccc2ccccc12)c1ccc(F)cc1 (stereo not drawn) | . | i
O=C(CSc1nc(=O)n(CCCO)c2c1CCCC2)Nc1cccc([N+](=O)[O-])c1 | i | i
COc1cc2cc(CNc3ccc(C)cc3)c(=O)n(CC(=O)Nc3cccc(Cl)c3)c2cc1OC | i | i
COc1cccc(OCCOCC(O)CN2CCN(c3ccccc3F)CC2)c1 (stereo not drawn) | . | +
O=C(c1ccccc1)c1ccc(OCC(O)CNc2ccc(F)cc2)cc1 (stereo not drawn) | i | +
COc1cc(S(=O)(=O)Nc2cccnc2)c(OC)cc1C | . | i
COc1ccc(S(=O)(=O)N2CCN=C2SCc2ccccc2C)cc1 | . | i
CCN1CCN(c2nc3c(c(=O)n(C)c(=O)n3C)n2CCCOc2ccccc2)CC1 | . | +
CC(=O)N1CCN(c2c(C)cnc3c2c(=O)n(CC(=O)Nc2ccccc2F)c(=O)n3C)CC1 | . | i
C=CCN1CC(c2nc3ccccc3n2Cc2ccccc2C)CC1=O (stereo not drawn) | . | i
COc1cccc(C2=NN(C(C)=O)C(c3ccc4nccnc4c3)C2)c1 (stereo not drawn) | i | i
O=C(Nc1ccc2c(c1)CN(S(=O)(=O)c1ccccc1)CC2)c1ccc2nsnc2c1 | i | +
O=C(C(=O)N1CCN(C(c2ccccc2)c2ccccc2)CC1)c1c[nH]c2ccccc12 | . | i
COc1ccc(N2CCN(c3nc4c(c(=O)[nH]c(=O)n4C)n3CC(=O)c3ccccc3)CC2)cc1 | . | i
CCOc1ccc(C(=O)NCC(c2ccc(F)cc2)N2CCOCC2)cc1OCC (stereo not drawn) | . | i
CN(C)C(=O)CSc1ncnc2sc(-c3ccccc3)cc12 | i | +
Cc1nn(C(C)(C)C)c(OC(=O)c2ccccc2Br)c1S(=O)(=O)c1ccccc1 | . | +
O=C(CSc1nccn(-c2ccc(Cl)cc2)c1=O)Nc1ccc(F)cc1F | . | +
O=C1S/C(=C\c2cccc([N+](=O)[O-])c2)C(=O)N1c1ccc(F)cc1 | i | +
COCCN(CCOC)S(=O)(=O)CCNC(=O)c1ccccc1 | . | i
COc1ccc2c(CC(=O)Nc3ccc(S(N)(=O)=O)cc3)cc(=O)oc2c1 | i | i
Cc1cn2c3c(=O)n(Cc4ccccc4Cl)c(=O)n(C)c3nc2n1CCO | i | i
COc1ccc(F)cc1S(=O)(=O)Nc1cccc(-c2ccc(=O)n(C)n2)c1 | i | +
CC1Cc2cc(-c3cc(CC(=O)NC4CC4)no3)ccc2O1 (stereo not drawn) | i | i
SMILES | GIRK2 act | GluA2 TARP mod
COc1ccc(C(=O)Nc2cc(C)nn2-c2nc(-c3ccc4c(c3)OCO4)cs2)c(OC)c1 | i | i
COc1cc(N2CCN(C(=O)c3cnccn3)CC2)nc(C)n1 | i | i
Cc1ccc(S(=O)(=O)NCCOc2ccc(-c3ccc(F)cc3)nn2)cc1C | i | +
Cc1cc(-c2nnc(NC(=O)c3ccc(S(=O)(=O)N4CCCCC4)cc3)o2)nn1C | i | +
O=C(CCCS(=O)(=O)c1ccc(Cl)cc1)Nc1nc2ccc([N+](=O)[O-])cc2s1 | . | i
O=C(COc1ccccc1C1CC(c2ccccc2)=NN1C(=O)c1ccccc1)NCCO (stereo not drawn) | . | +
O=C(NCCc1ccccc1)C(=O)NCC1CCN(C(=O)COc2ccccc2)CC1 | i | +
O=C(Nc1ccc2c(c1)N(S(=O)(=O)c1ccc(F)cc1)CCC2)c1ccc(F)cc1Cl | i | i
CCOc1ccc(S(=O)(=O)NCCOc2ccc(-c3ccccc3)nn2)cc1 | i | +
Cc1ncc([N+](=O)[O-])n1CCOC(=O)c1ccc(F)cc1 | i | i
CCOc1ccc(NC(=O)CSc2nc3sc(C)c(C)c3c(=O)n2Cc2ccco2)cc1 | . | i
Cc1cccc(-c2ccc(/C=C3\C(=O)SC(=S)N3CCCC(=O)O)o2)c1 | i | +
Cc1ccc(S(=O)(=O)Nc2nc(CCC(=O)Nc3cccc(Cl)c3)cs2)cc1 | i | +
CCOC(=O)c1ccccc1NC(=O)CSc1c(CC(C)C)cnc2c1c(=O)n(C)c(=O)n2C | . | +
Cc1noc(C2CN(C(=O)c3ccc4ncsc4c3)C2)n1 | i | i
COc1ccc(-c2c(C#N)c(SCC(=O)NCC3CCCO3)nc3c2C(=O)CC(C)(C)C3)cc1 (stereo not drawn) | i | i
Cn1nnc2c(N3CCN(S(=O)(=O)c4ccccc4Cl)CC3)ncnc21 | i | i
Cc1ccc(N2CC(c3nc4ccccc4n3Cc3ccccc3C)CC2=O)cc1 (stereo not drawn) | . | i
COc1ccc(Cl)cc1NC(=O)c1ccc(=O)n(Cc2ccc(Cl)cc2)c1 | i | i
CCc1nc2ccccc2n1Cc1ccccc1OC | i | i
Cc1oc(-c2ccccc2)nc1COC(=O)c1nnn(-c2ccc(Cl)cc2)c1C | . | i
CNC(=O)C1Cc2ccccc2N1C(=O)/C=C\c1cc(OC)c(OC)c(OC)c1 (stereo not drawn) | i | i
CCOc1ccc(-c2cc3c(=O)n(Cc4nc(-c5cccc(Br)c5)no4)ncn3n2)cc1 | i | .
O=C(NCc1cccc2ccccc12)Nc1ccc(Cl)c(N2CCCS2(=O)=O)c1 | i | +
CC(C)(C)NC(=O)N1CCN(c2cc(N3CCOCC3)ncn2)CC1 | i | +
SMILES | GIRK2 act | GluA2 TARP mod
O=S(=O)(Nc1cc(Cl)ccc1O)c1cc(Cl)ccc1Cl | i | +
O=C(CCc1csc(NS(=O)(=O)c2ccccc2)n1)N1CCc2ccccc2C1 | i | i
Cc1ccc(C(C)C)c(OCCCn2c(CCCO)nc3ccccc32)c1 | i | i
COc1ccc(-n2ccnc(SCC(=O)c3ccc(C)cc3C)c2=O)cc1 | . | i
COc1ccc(Nc2cc(C)nc(-n3cc([N+](=O)[O-])cn3)n2)cc1 | i | i
COc1ccc(OC)c(-c2csc(NC(=O)c3ccc(SC(C)C)cc3)n2)c1 | i | i
NC(=O)c1cc2cc(Cl)ccc2o/c1=N/NC(=O)c1cccc(F)c1 | . | i
COC(=O)c1c(C)n(C)c2ccc(OC(=O)c3ccc(OC)c(OC)c3)cc12 | . | i
CCSc1nn(CC(=O)Nc2cccc(SC)c2)c(N)c1S(=O)(=O)c1ccc(C)cc1 | . | i
O=C(NCCOc1ccc(F)cc1)c1c(F)cccc1Cl | i | +
COc1ccc(NC(=O)CCCS(=O)(=O)c2ccc(Cl)cc2)c2ccccc12 | . | i
CCn1c(SCC(N)=O)nnc1-c1sc2cc(Cl)ccc2c1Cl | . | i
CCN1CCN(c2nc3c(c(=O)n(C)c(=O)n3C)n2CC(O)COc2ccccc2)CC1 (stereo not drawn) | . | i
CSc1ccccc1NC(=O)C(=O)NCC1CCN(Cc2ccco2)CC1 | i | i
COCCn1c(N2CCN(Cc3ccc(F)cc3)CC2)nc2c1c(=O)[nH]c(=O)n2C | . | i
CCOc1ccc2ccccc2c1C(=O)NCc1nc(C)no1 | i | .
Cc1cccc(-n2nc3c(c2NC(=O)C(=O)NCc2ccco2)CS(=O)(=O)C3)c1 | i | i
CN(C)CCNC(CC(=O)Nc1ccccc1)C(=O)O (stereo not drawn) | . | i
O=C(/C=C/c1cccc(F)c1)Nc1ccc2c(c1)OCO2 | . | i
COC(=O)c1scc(-c2ccccc2)c1S(=O)(=O)N1CCN(Cc2ccccc2)CC1 | . | +
COc1ccc(Nc2nc(N3CCNCC3)nc3ccccc23)c(OC)c1 | . | +
CCOCCn1c(=O)c2c(nc3n2CC(C)CN3c2ccccc2)n(C)c1=O (stereo not drawn) | . | i
O=C(CCCS(=O)(=O)c1ccc(Cl)cc1)Nc1nc(-c2ccc3c(c2)OCO3)cs1 | . | i
CCOC(=O)N(C)Cc1nc2ccccc2n1Cc1c(F)cccc1Cl | . | +

Screening results as filed in PubChem.
